# Measured values: the supplement of paper PMC6522484
# ± gives the standard deviation of the averaged measurements.
# How the values were obtained:
# DLD1 [1] = assay: cell viability (CellTiter-Glo) relative to plate median (fraction of plate median); higher = more viable cells; settings: 5 µM; treatment time 24 h; reporter: 7TFP
# Method in brief: (§1)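 Cells were seeded in 384-well plates; these were colorectal cancer lines stably transduced with lentiviral 7TFP or TCF4/Wnt firefly luciferase reporters. After 24 h, library compounds went in at a final 5 µM, and exposure lasted 24 h. Parallel plates were then read for firefly luciferase or CellTiterGlo luminescence, each well normalised to its plate median, with two independent replicates averaged.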
# HCT116 [2] = assay: as above; settings: 5 µM; treatment time 24 h; reporter: TCF4/Wnt
# Method in brief: as §1
# SW480 [3] = assay: as above; settings: 5 µM; treatment time 24 h; reporter: 7TFP
# Method in brief: as §1
# DLD1 [4] = assay: TCF/Wnt firefly luciferase reporter signal relative to plate median (fraction of plate median); higher = higher Wnt reporter signal; settings: 5 µM; treatment time 24 h; reporter: 7TFP
# Method in brief: as §1
# SW480 [5] = assay: as above; settings: 5 µM; treatment time 24 h; reporter: 7TFP
# Method in brief: as §1
# DLD1 [6] = assay: cell viability (CellTiter-Glo) relative to plate median (fraction of plate median); higher = more viable cells; settings: 10 µM, treatment time 24 h
# Method in brief: (§2)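 Colorectal cancer cell lines stably transduced with lentiviral TCF/Wnt firefly luciferase reporters (7TFP or TCF4/Wnt) were seeded in 384-well plates. 24 h later they received kinase inhibitor library compounds at a final 10 µM for 24 h. Parallel plates were read for firefly luciferase or CellTiterGlo luminescence on a Tecan F500 reader. Each well's signal was normalised to the plate median (webcellHTS2, additive, no log transformation), and the mean of two independent replicates is reported.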
# HCT116 [7] = assay: as above; settings: 10 µM; treatment time 24 h; reporter: TCF4/Wnt
# Method in brief: as §2
# SW480 [8] = assay: as above; settings: 10 µM; treatment time 24 h; reporter: 7TFP
# Method in brief: as §2
# DLD1 [9] = assay: TCF/Wnt firefly luciferase reporter signal relative to plate median (fraction of plate median); higher = higher Wnt reporter signal; settings: 10 µM, treatment time 24 h
# Method in brief: as §2
# HCT116 [10] = assay: as above; settings: 10 µM; treatment time 24 h; reporter: TCF4/Wnt
# Method in brief: as §2
# SW480 [11] = assay: as above; settings: 10 µM; treatment time 24 h; reporter: 7TFP
# Method in brief: as §2
smiles,measurement,setting,value
CC(=O)NS(=O)(=O)c1ccc(N)cc1,cell viability,DLD1 [1],1.07 ± 0.05
same,cell viability,HCT116 [2],0.978 ± 0.088
same,cell viability,SW480 [3],1.05 ± 0.057
same,TCF/Wnt firefly luciferase reporter signal,DLD1 [4],1.01 ± 0.22
same,TCF/Wnt firefly luciferase reporter signal,SW480 [5],0.854 ± 0.023
COC(=O)C[C@H]1C2(C)CC34OC5(C)O[C@@]6([C@H](OC)C(OC(=O)C(C)C)[C@]7(C)C(/C(=C(/OC)C(C)C)C(=O)O[C@H]7c7ccoc7)[C@@]6(O5)[C@H](OC)[C@@]3(OC)C2OC(C)=O)[C@]14C (some centres undefined),cell viability,DLD1 [1],1.025 ± 0.0071
same,cell viability,HCT116 [2],0.916 ± 0.013
same,cell viability,SW480 [3],0.9595 ± 0.00071
same,TCF/Wnt firefly luciferase reporter signal,DLD1 [4],0.883 ± 0.065
same,TCF/Wnt firefly luciferase reporter signal,SW480 [5],0.903 ± 0.016
COc1cc2c(Oc3ccc(NC(=O)C4(C(=O)Nc5ccc(F)cc5)CC4)cc3F)ccnc2cc1OCCCN1CCOCC1,cell viability,DLD1 [6]; reporter: 7TFP,0.845 ± 0.044
same,cell viability,DLD1 [6]; reporter: TCF4/Wnt,0.875 ± 0.042
same,cell viability,HCT116 [7],0.845 ± 0.12
same,cell viability,SW480 [8],1.03 ± 0.13
same,TCF/Wnt firefly luciferase reporter signal,DLD1 [9]; reporter: 7TFP,0.794 ± 0.15
same,TCF/Wnt firefly luciferase reporter signal,DLD1 [9]; reporter: TCF4/Wnt,0.568 ± 0.054
same,TCF/Wnt firefly luciferase reporter signal,HCT116 [10],1.2 ± 0.28
same,TCF/Wnt firefly luciferase reporter signal,SW480 [11],0.838 ± 0.4
CC(C(=O)O)c1cccc(Oc2ccccc2)c1 (centres undefined),cell viability,DLD1 [1],0.968 ± 0.088
same,cell viability,HCT116 [2],0.98 ± 0.0057
same,cell viability,SW480 [3],0.988 ± 0.06
same,TCF/Wnt firefly luciferase reporter signal,DLD1 [4],1.04 ± 0.085
same,TCF/Wnt firefly luciferase reporter signal,SW480 [5],1.11 ± 0.042
Clc1ccc2c(c1)C(N1CCNCC1)=Nc1ccccc1O2,cell viability,DLD1 [1],1.045 ± 0.0071
same,cell viability,HCT116 [2],1.085 ± 0.0071
same,cell viability,SW480 [3],0.995 ± 0.021
same,TCF/Wnt firefly luciferase reporter signal,DLD1 [4],0.789 ± 0.058
same,TCF/Wnt firefly luciferase reporter signal,SW480 [5],0.905 ± 0.042
CN(c1ncccc1CNc1nc(Nc2ccc3c(c2)CC(=O)N3)ncc1C(F)(F)F)S(C)(=O)=O,cell viability,DLD1 [6]; reporter: 7TFP,0.974 ± 0.19
same,cell viability,DLD1 [6]; reporter: TCF4/Wnt,1.06 ± 0.071
same,cell viability,HCT116 [7],0.698 ± 0.21
same,cell viability,SW480 [8],1.19 ± 0.11
same,TCF/Wnt firefly luciferase reporter signal,DLD1 [9]; reporter: 7TFP,0.732 ± 0.28
same,TCF/Wnt firefly luciferase reporter signal,DLD1 [9]; reporter: TCF4/Wnt,1.66 ± 0.33
same,TCF/Wnt firefly luciferase reporter signal,HCT116 [10],0.2 ± 0.037
same,TCF/Wnt firefly luciferase reporter signal,SW480 [11],0.9115 ± 0.0064
COc1cc(C(=O)N2CCOCC2)cc(OC)c1OC,cell viability,DLD1 [1],1.08 ± 0.11
same,cell viability,HCT116 [2],1.03 ± 0.079
same,cell viability,SW480 [3],1.06 ± 0.028
same,TCF/Wnt firefly luciferase reporter signal,DLD1 [4],1.04 ± 0.24
same,TCF/Wnt firefly luciferase reporter signal,SW480 [5],1.08 ± 0.035
O=C(O)c1ccc2c(c1)nc(Nc1cccc(Cl)c1)c1ccncc12 [cx-4945 (Silmitasertib)],cell viability,DLD1 [6]; reporter: 7TFP,1 ± 0.057
same,cell viability,DLD1 [6]; reporter: TCF4/Wnt,0.955 ± 0.079
same,cell viability,HCT116 [7],0.839 ± 0.042
same,cell viability,SW480 [8],1 ± 0.092
same,TCF/Wnt firefly luciferase reporter signal,DLD1 [9]; reporter: 7TFP,0.508 ± 0.15
same,TCF/Wnt firefly luciferase reporter signal,DLD1 [9]; reporter: TCF4/Wnt,0.651 ± 0.2
same,TCF/Wnt firefly luciferase reporter signal,HCT116 [10],0.627 ± 0.36
same,TCF/Wnt firefly luciferase reporter signal,SW480 [11],0.612 ± 0.1
C/C=C(\CO)C(=O)O[C@H]1[C@H](O)[C@@H](C(=O)OC)O[C@@H]2C[C@H]3O[C@@H](n4cnc5c(N)ncnc54)[C@H](OC)[C@H]3O[C@]21O [Herbicidin A],cell viability,DLD1 [1],1.06 ± 0.014
same,cell viability,HCT116 [2],0.843 ± 0.045
same,cell viability,SW480 [3],0.982 ± 0.054
same,TCF/Wnt firefly luciferase reporter signal,DLD1 [4],0.933 ± 0.095
same,TCF/Wnt firefly luciferase reporter signal,SW480 [5],0.898 ± 0.064
COC(=O)C[C@H]1C(C)(C)[C@@H](OC(C)=O)[C@@H]2CC3=C4CC(=O)O[C@@H](c5ccoc5)[C@]4(C)CC[C@@H]3[C@@]1(C)C2=O,cell viability,DLD1 [1],0.9945 ± 0.0078
same,cell viability,HCT116 [2],1.045 ± 0.0071
same,cell viability,SW480 [3],0.963 ± 0.018
same,TCF/Wnt firefly luciferase reporter signal,DLD1 [4],0.993 ± 0.067
same,TCF/Wnt firefly luciferase reporter signal,SW480 [5],0.95 ± 0.041
CC1=CC(=O)c2ccccc2C1=O,cell viability,DLD1 [1],1.04 ± 0.05
same,cell viability,HCT116 [2],0.955 ± 0.064
same,cell viability,SW480 [3],1.025 ± 0.0071
same,TCF/Wnt firefly luciferase reporter signal,DLD1 [4],1.02 ± 0.044
same,TCF/Wnt firefly luciferase reporter signal,SW480 [5],0.914 ± 0.013
O=c1c(-c2cc(O)c(O)c(O)c2)coc2cc(O)c(O)c(O)c12,cell viability,DLD1 [1],1.005 ± 0.0071
same,cell viability,HCT116 [2],1.1 ± 0.078
same,cell viability,SW480 [3],1.04
same,TCF/Wnt firefly luciferase reporter signal,DLD1 [4],1.09 ± 0.035
same,TCF/Wnt firefly luciferase reporter signal,SW480 [5],0.93 ± 0.14
COc1ccc2c(c1OC)C(=O)O[C@@H]2[C@H]1c2c(cc3c(c2OC)OCO3)CCN1C,cell viability,DLD1 [1],0.9895 ± 0.0092
same,cell viability,HCT116 [2],0.879 ± 0.0099
same,cell viability,SW480 [3],0.995 ± 0.0014
same,TCF/Wnt firefly luciferase reporter signal,DLD1 [4],0.973 ± 0.17
same,TCF/Wnt firefly luciferase reporter signal,SW480 [5],0.945 ± 0.15
